Results filed as inconclusive are left out. The source made the active and inactive calls. How the source made its calls, unless noted: active means hit-call score of the fitted dose curve at least 0.9, where 1 is the maximum; inactive means score below 0.9.
Experiments:
[1] = BSK_3C_TissueFactor: BioMAP Diversity Plus: 3C Assay for Tissue Factor Biomarker Activity (AID 2282997); conditions: BioMAP 3C HUVEC, tissue factor biomarker readout; actives raise or lower the signal
Summary of the method: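 ELISA read-out of Tissue Factor levels on human umbilical vein endothelium collected 24 h after chemical dosing. Gain or loss of signal was fitted relative to DMSO.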

[2] = read-out: Interleukin-1 alpha (IL1a), IL1A (gene 3552); test: BSK_BE3C_IL1a: BioMAP Diversity Plus: BE3C Assay for Interleukin-1 alpha (IL1a) Biomarker Activity (AID 2283016); conditions: primary human bronchial epithelial cells; actives raise or lower the signal
Summary of the method: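 BE3C primary human bronchial epithelium; cpd 24 h; IL-1a by ELISA; bidirectional fit vs DMSO; parallel SRB (0.1% SRB, 10% TCA fix, 560 nm) for cytotoxicity.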

[3] = read-out: Monocyte Chemoattractant Protein-1 (MCP1), CCL2 (gene 6347); test: BSK_3C_MCP1: BioMAP Diversity Plus: 3C Assay for Monocyte Chemoattractant Protein-1 (MCP1) Biomarker Activity (AID 2283017); conditions: primary human endothelial cells (HUVEC); actives raise or lower the signal
Summary of the method: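 ELISA read-out of MCP-1 from human umbilical vein endothelial cell cultures harvested 24 h post-dosing. Gain or loss of signal was fitted relative to DMSO.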

[4] = read-out: Interleukin-8 (IL8), CXCL8 (gene 3576); test: BSK_3C_IL8: BioMAP Diversity Plus: 3C Assay for Interleukin-8 (IL8) Biomarker Activity (AID 2283020); conditions: primary human endothelial cells (HUVEC); actives raise or lower the signal
Summary of the method: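 ELISA read-out of IL-8 from human umbilical vein endothelium, measured 24 h after chemical dosing. Activity is expressed relative to DMSO negative control, with both increases and decreases fitted.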

[5] = BSK_3C_SRB: Viability Assessment in the BioMAP Diversity Plus: 3C Assay (AID 2283023); conditions: primary human endothelial cells (HUVEC);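 further: fitted both ways against DMSO so a hit may be signal rise or drop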
Summary of the method: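 Absorbance at 560 nm of sulforhodamine B-stained (0.1%) total protein served as a cytotoxicity readout in human umbilical vein endothelial cells, 24 h after chemical treatment. Signal was fitted bidirectionally relative to DMSO.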

[6] = read-out: Pselectin, SELP (gene 6403); test: BSK_4H_Pselectin: BioMAP Diversity Plus: 4H Assay for Pselectin Biomarker Activity (AID 2283026); conditions: primary human endothelial cells (HUVEC); actives raise or lower the signal
Summary of the method: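 ELISA read-out of P-selectin on human umbilical vein endothelium after 24 h of dosing. Values derive from bidirectional fitting relative to DMSO. Parallel SRB protein staining flagged overt cytotoxicity.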

[7] = BSK_4H_SRB: Viability Assessment in the BioMAP Diversity Plus: 4H Assay (AID 2283027); conditions: primary human endothelial cells (HUVEC);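 further: cells exposed to compound for 24 h before staining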;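 on AC50: curves fitted both ways versus DMSO so AC50 may be loss or gain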
Summary of the method: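 Absorbance at 560 nm of SRB-stained total protein served as the viability read-out in confluent primary human umbilical vein endothelium 24 h after chemical treatment. Curves were fitted bidirectionally against DMSO as negative control.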

[8] = read-out: Human Leukocyte Antigen - DR isotype (HLADR), HLA-DRA (gene 3122); test: BSK_BE3C_HLADR: BioMAP Diversity Plus: BE3C Assay for Human Leukocyte Antigen - DR isotype (HLADR) Biomarker Activity (AID 2283032); conditions: primary human bronchial epithelial cells; actives raise or lower the signal
Summary of the method: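 ELISA read-out of HLA-DR on human lung bronchial epithelial primary cells, measured 24 h post-dosing. Both increases and decreases were scored relative to DMSO vehicle.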

[9] = read-out: Monokine induced gamma interferon (MIG), CXCL9 (gene 4283); test: BSK_BE3C_MIG: BioMAP Diversity Plus: BE3C Assay for Monokine induced gamma interferon (MIG) Biomarker Activity (AID 2283035); conditions: primary human bronchial epithelial cells; actives raise or lower the signal
Summary of the method: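 MIG level was determined by ELISA after 24 h chemical treatment of primary human bronchial epithelial cells. Values were fitted bidirectionally with DMSO as the negative control and activity baseline.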

[10] = read-out: Human Leukocyte Antigen - DR isotype (HLADR), HLA-DRA (gene 3122); test: BSK_CASM3C_HLADR: BioMAP Diversity Plus: CASM3C Assay for Human Leukocyte Antigen - DR isotype (HLADR) Biomarker Activity (AID 2283043); conditions: primary human coronary artery smooth muscle cells; actives raise or lower the signal;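 further: cell-surface HLA-DR protein level quantified by ELISA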
[11] = read-out: Macrophage colony-stimulating factor (MCSF), CSF1 (gene 1435); test: BSK_CASM3C_MCSF: BioMAP Diversity Plus: CASM3C Assay for Macrophage colony-stimulating factor (MCSF) Biomarker Activity (AID 2283044); conditions: primary human coronary artery smooth muscle cells; actives raise or lower the signal;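 further: M-CSF protein amount quantified by ELISA after 24 h exposure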
[12] = read-out: serum amyloid A (SAA), SAA1 (gene 6288); test: BSK_CASM3C_SAA: BioMAP Diversity Plus: CASM3C Assay for serum amyloid A (SAA) Biomarker Activity (AID 2283049); conditions: primary human coronary artery smooth muscle cells; actives raise or lower the signal;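 further: SAA protein level quantified by ELISA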
[13] = BSK_CASM3C_SRB: Viability Assessment in the BioMAP Diversity Plus: CASM3C Assay (AID 2283050); conditions: primary human coronary artery smooth muscle cells;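 further: total protein by SRB staining as cytotoxicity measure in parallel cultures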
[14] = read-out: Vascular cell adhesion molecule 1 (VCAM1), VCAM1 (gene 7412); test: BSK_CASM3C_VCAM1: BioMAP Diversity Plus: CASM3C Assay for Vascular cell adhesion molecule 1 (VCAM1) Biomarker Activity (AID 2283055); conditions: primary human coronary artery smooth muscle cells; actives raise or lower the signal;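 further: VCAM-1 protein level quantified by ELISA on the cells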
[15] = read-out: Collagen III, COL3A1 (gene 1281); test: BSK_hDFCGF_CollagenIII: BioMAP Diversity Plus: hDFCGF Assay for Collagen III Biomarker Activity (AID 2283056); conditions: primary human foreskin fibroblasts; actives raise or lower the signal
Summary of the method: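 ELISA read-out of collagen III from human skin fibroblast cultures sampled 24 h post-dosing. Values were derived by bidirectional fitting relative to the DMSO vehicle control.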

[16] = read-out: Interleukin-1 alpha (IL1a), IL1A (gene 3552); test: BSK_KF3CT_IL1a: BioMAP Diversity Plus: KF3CT Assay for Interleukin-1 alpha (IL1a) Biomarker Activity (AID 2283070); conditions: primary human keratinocytes with fibroblasts; actives raise or lower the signal
Summary of the method: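 Chemicals were dosed onto co-cultured human keratinocytes and foreskin fibroblasts, IL-1a was quantified by ELISA at 24 h, and activity was fitted in both directions relative to DMSO controls.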

[17] = read-out: Matrix Metallopeptidase 9 (MMP9), MMP9 (gene 4318); test: BSK_KF3CT_MMP9: BioMAP Diversity Plus: KF3CT Assay for Matrix Metallopeptidase 9 (MMP9) Biomarker Activity (AID 2283074); conditions: primary human keratinocytes with fibroblasts; actives raise or lower the signal;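 on AC50: MMP9 protein level quantified by ELISA in the co-culture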
Summary of the method: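 Human keratinocyte/foreskin fibroblast co-culture; compound added; 24 h; MMP-9 by ELISA; bidirectional fit vs DMSO baseline.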

[18] = read-out: Monocyte Chemoattractant Protein-1 (MCP1), CCL2 (gene 6347); test: BSK_LPS_MCP1: BioMAP Diversity Plus: LPS Assay for Monocyte Chemoattractant Protein-1 (MCP1) Biomarker Activity (AID 2283081); conditions: primary human HUVEC with PBMC; actives raise or lower the signal;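 on AC50: co-culture stimulated with LPS; secreted MCP-1 protein quantified by ELISA in culture supernatant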
Summary of the method: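 Human endothelial–PBMC co-cultures were dosed with chemical, then LPS-driven MCP-1 levels were quantified by ELISA at 24 h. Activity in either direction was fitted versus DMSO negative control.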

[19] = read-out: Tumor necrosis factor (Homo sapiens) (UniProt P01375); test: BSK_LPS_TNFa: BioMAP Diversity Plus: LPS Assay for Tumour Necrosis Factor alpha (TNFa) Biomarker Activity (AID 2283085); conditions: primary human HUVEC with PBMC; actives raise or lower the signal;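 on AC50: TNFa protein level quantified by ELISA in the co-culture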
Summary of the method: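 Read-out is ELISA of TNFa in primary human endothelial cell–PBMC co-cultures at 24 h after compound. Activity in either direction was fitted against DMSO.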

[20] = molecular target: Estrogen-related receptor gamma (Homo sapiens) (UniProt P62508); test: ATG_ERRg_TRANS: Attagene TRANS-FACTORIAL HepG2 Assay for human Estrogen-Related Receptor gamma (ERRg) (AID 2282977; active means hit-call score of the fitted dose curve at least 0.9, where 1 is the maximum;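 further: hits increase reporter signal over DMSO so potencies reflect activators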); conditions: HepG2 Attagene TRANS reporter, ERRg transactivation
Estrogen-related receptor gamma (Homo sapiens), sequence (P62508 whole entry, looked up, the tested form may be a part): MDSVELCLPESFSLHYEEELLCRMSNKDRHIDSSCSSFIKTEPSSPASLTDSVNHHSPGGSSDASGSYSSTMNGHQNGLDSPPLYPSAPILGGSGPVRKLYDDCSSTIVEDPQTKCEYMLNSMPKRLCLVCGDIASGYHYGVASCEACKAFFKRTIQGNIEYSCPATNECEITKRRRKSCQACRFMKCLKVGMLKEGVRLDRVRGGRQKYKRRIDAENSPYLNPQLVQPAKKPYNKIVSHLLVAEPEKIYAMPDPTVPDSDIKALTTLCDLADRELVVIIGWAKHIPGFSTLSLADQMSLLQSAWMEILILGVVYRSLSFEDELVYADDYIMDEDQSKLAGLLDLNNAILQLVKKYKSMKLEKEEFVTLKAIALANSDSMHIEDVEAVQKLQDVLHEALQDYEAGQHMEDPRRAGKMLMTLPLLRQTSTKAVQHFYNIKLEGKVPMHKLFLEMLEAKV
Summary of the method: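 Transfect HepG2 with multiple GAL4-UAS reporter transcription units; dose chemicals 24 h; isolate RNA, reverse-transcribe with oligo(dT), PCR-amplify, label with 6-FAM, digest with HpaI; size fragments by capillary electrophoresis. DMSO serves as negative control.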

Measured: AC50

Tumor necrosis factor (Homo sapiens), sequence (P01375 whole entry, looked up): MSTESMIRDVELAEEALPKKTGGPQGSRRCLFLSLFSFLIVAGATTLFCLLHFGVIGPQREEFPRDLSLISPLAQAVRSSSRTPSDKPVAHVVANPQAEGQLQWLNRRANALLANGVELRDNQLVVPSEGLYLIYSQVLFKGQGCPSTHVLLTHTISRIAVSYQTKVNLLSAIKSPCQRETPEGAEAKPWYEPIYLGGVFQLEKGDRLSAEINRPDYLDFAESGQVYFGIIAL

C=CCN(CC=C)C(=O)C(Cl)Cl
not listed: [20]
inactive: all other assays above

CC(C)(C)C(O)C(Oc1ccc(-c2ccccc2)cc1)n1cncn1 (stereo not given)
inactive: [1] | [2] | [4] | [8] | [9] | [18] | [19]
active: [3] 32.1 µM | [5] 31.7 µM | [6] 29.7 µM | [7] 31.6 µM | [10] 31.3 µM | [11] 20 µM | [12] 20 µM | [13] 30.5 µM | [14] 30.9 µM | [15] 24.9 µM | [16] 33 µM | [17] 28 µM

Nc1ccc([N+](=O)[O-])cc1N
inactive: [20]

C[C@]12CC[C@H](O)C[C@H]1CC[C@@H]1[C@@H]2C[C@@H](O)[C@]2(C)[C@@H](C3=CC(=O)OC3)CC[C@]12O
inactive: [20]

CC(C)C(=O)Cl
inactive: [20]

O=[N+]([O-])c1cc([N+](=O)[O-])c2ccccc2c1
inactive: [20]

O=c1c2ccccc2c(=O)c2c1cc(Cl)c1[nH]c3c([nH]c12)c(Cl)cc1c(=O)c2ccccc2c(=O)c13
active: [1] 15.8 µM
inactive: all other assays above

O=C(CCl)c1ccccc1
active: [1] 5.4 µM | [2] 32.6 µM | [3] 7.4 µM | [4] 10.9 µM | [5] 20 µM | [6] 3.29 µM | [7] 14.3 µM | [8] 30.4 µM | [9] 36.5 µM | [10] 6.84 µM | [11] 12.9 µM | [12] 14.6 µM | [13] 12.2 µM | [14] 7.45 µM | [15] 4.85 µM | [16] 28.4 µM | [17] 18 µM | [18] 6.34 µM | [19] 4.58 µM

C[N+](=O)[O-]
inactive: [20]

O=S(=O)(c1ccccc1)c1ccccc1
inactive: all assays above

Nc1ccc(Cl)c(Cl)c1
inactive: [20]

C#CC1(O)CCCCC1
inactive: [20]

N#CCNCC#N
inactive: [20]

S=c1[nH]c2ccccc2[nH]1
inactive: [20]

Cc1ccc(OP(=O)(Oc2ccc(C)cc2)Oc2ccc(C)cc2)cc1 (tested in a mixture with another compound)
active: [3] 20 µM | [5] 9.68 µM | [15] 12.9 µM | [17] 13.6 µM
not listed: [20]
inactive: all other assays above

[CH3][Sn]([CH3])([Cl])[Cl]
inactive: [20]

N#CCCCCC#N
not listed: [20]
inactive: all other assays above

CC(C)CCCCCCCOC(=O)c1ccccc1C(=O)OCCCCCCCC(C)C
inactive: all assays above

Reference: PubChem BioAssay (EPA / NIEHS)
